According to PubChem BioAssay (NCI):
The panel holds about 83,000 compounds, 20% with a hit somewhere; the sample as a whole holds those more often.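 Single-concentration screen, 48 h exposure, 96-well plates. Endpoint: percent growth. Below 10 = active.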 Values without a mark were called inactive. Active and inactive are the calls of the source.

These molecules were tested on SNB-75 CNS (assay: NCI-60 one-dose screen, 48 h (100 = growth as untreated, 0 = no growth, -100 = all killed)). Conditions: 10 µM unless noted.
Experimental: Growth inhibition of the SNB-75 human tumor cell line is measured as a screen for anti-cancer activity. Cells are grown in 96 well plates and exposed to the test compound for 48 hours. Compounds are tested at a single concentration, which is 10^-5 M for most compounds. The reported endpoint is percent growth (GI% or GIPRCNT), where numbers from 0 - 100% represent growth inhibition, and numbers from -100% - 0 represent cell death. For example, a value of 40 represents 60% growth inhibition. A value of 0 means no net growth occurred over the course of the experiment. A value of -40 indicates 40% of cells at the beginning of the experiment died by the end of the experiment. A value of -100 means all cells are dead at the end of the experiment.
NCI-60 Human Tumor Cell Lines Screen was performed using the standard one-dose NCI protocol, which is described in more detail at https://dtp.cancer.gov/discovery_development/nci-60/default.htm.
Compounds with GIPRCNT values below 10 were considered active. Activity score was based on GIPRCNT using the following formula: […]
Score is 0 for GIPRCNT values of 100 or above, 50 for GIPRCNT values of 0, and 100 for GIPRCNT values of -100.

| Structure (SMILES) | growth |
| --- | --- |
| Cc1cc(C(=O)Nc2ncc(Cc3cccc(C(F)(F)F)c3)s2)c2ccccc2n1 | 18.1% |
| NC(=O)c1ccc(-c2c3ccccc3cc3c2ccc2ccccc23)cc1 | 42.5% |
| COc1ccc(C(=O)/C=C/c2c(C(F)(F)F)nc3ccccn23)cc1OC | -19.9% (active) |
| COc1ccc(/C=N\Nc2nc(SCCC(C)C)nc(-c3ccc(OC)cc3)c2C#N)cc1 | -19.4% (active) |
| COc1ccc(Nc2nc(-c3cc(O)c(C)c(C)c3O)cs2)cc1 | 78.8% |
| O=S(=O)(NCCCNc1nccc(-c2c(-c3ccc(F)c(O)c3)nc3occn23)n1)c1ccc(Cl)cc1 | 95.6% |
| COC12C=C/C(=C(/C(=O)OCc3ccncn3)C(=O)CCCCCCCCC3(OC)C=C/C(=C(/C(=O)OCc4ccncn4)C(=O)CCCCCCCC1)O3)O2 | 48.7% |
| CCSc1oc(-c2ccccc2)nc1[P+](c1ccccc1)(c1ccccc1)c1ccccc1 | 2.74% (active) |
| O=C1NC(=O)C(Cc2ccc(OCc3ccc(-c4ccc(Cl)cc4Cl)cc3)cc2)S1 (stereo not given) | 59.1% |
| COc1ccc(Nc2ncc(Br)c(NCCCNC(=O)C3CCCC3)n2)cc1 | 51.1% |
| CCCCCCCCCCCCCCCCOCCCOP(=O)(O)C1CCCN(O)C1=O (stereo not given) | 22.8% |
| Cc1ccc2c(n1)C(=O)C(Br)=C(C1CCCC1)C2=O | 99.7% |
| CCOCCNC1=C(Cl)C(=O)c2ccccc2C1=O | 57.9% |
| CCOC(=O)[C@@H]1CSC(CC)=C(C(=O)O)N1 | 115% |
| N#CSCC1CC(O)(c2ccccc2)CC(c2ccc(F)cc2)O1 (stereo not given) | -25.8% (active) |
| O=C(/C=C(/C=C/c1ccc2[nH]ccc2c1)OB(F)F)/C=C/c1ccc2[nH]ccc2c1 | 23.1% |
| CC(C)(C)[Si](C)(C)OC1[C@@H](CNC(=O)NC(=O)NC(N)=O)O[C@@H](n2cnc3c(NC(=O)Nc4ccccc4)ncnc32)[C@H]1O[Si](C)(C)C(C)(C)C (stereo not given in full) | 84.1% |
| N#Cc1nc(-c2ccc(Cl)cc2)oc1S(=O)(=O)N1CCN(c2ccc(F)cc2)CC1 | 94.2% |
| Cc1ccc(NC(=O)Cn2cc(CN3CCN(c4ccnc5cc(Cl)ccc45)CC3)nn2)cc1 | 70.7% |
| CSc1nnc(-c2cc3c([nH]c4ccccc43)c(-c3cccc(O)c3)n2)n1-c1ccccc1 | 5.14% (active) |

| Structure (SMILES) | growth |
| --- | --- |
| O=C(COc1ccc(-c2nc3cc(Cl)c(Cl)cc3[nH]2)cc1)N=Nc1c(O)[nH]c2ccc(Cl)cc12 | 68.5% |
| O=[N+]([O-])c1cccc(-c2nc3cc4nc5ccccc5[nH]c4cc3n2)c1 | 101% |
| NS(=O)(=O)c1ccccc1NC(=O)Nc1nc2ccccc2s1 | 86.9% |
| O=C1NC(=C(Cl)Cl)/C(=N\S(=O)(=O)NCc2ccccc2)N1 | 84.6% |
| Cc1nc2sc(C(=O)Nc3cccc4ccccc34)c(N)c2cc1C(O)c1ccccc1 (stereo not given) | 68.8% |
| CCOC(=O)c1c(C(=O)c2cn(C)c3ccc(Br)cc23)c(-c2cn(C)c3ccc(Br)cc23)n(NC(=O)OC(C)(C)C)c1C | -27.3% [100 µM] (active) |
| CCOC(=O)c1nn(-c2ccc(S(N)(=O)=O)cc2)c2nc(C)cc(=O)n12 | 94.8% |
| Cc1cc(N2CCCCC2)cc(C)c1-c1csc(NC(=O)c2ccncc2)n1 | 55.7% |
| CCCNC(=O)Nc1ccc2cc3ccc(NC(=O)NCCC)cc3nc2c1 | 71.7% |
| Oc1c(I)cc(I)cc1CNCCN(Cc1ccccn1)Cc1ccccn1 | -57.2% (active) |
| O=C(OC(CO)C(=O)NC12CC3CC(CC(C3)C1)C2)c1ccc(Cl)cc1 (stereo not given) | 102% |
| COc1cc(NS(=O)(=O)c2ccc(-c3cnc(C4CC4)o3)cc2)ccc1F | -15.8% (active) |
| CC1(C)CC(=O)C2=C(C1)N(c1ccc(OC(F)(F)F)cc1)C(N)=C(C#N)C2c1ccc(Br)cc1F (stereo not given) | 54.1% |
| COC1=CC(c2ccc[nH]2)=N/C1=C\c1[nH]c(C)c(CC(=O)OCc2ccccc2)c1CCC(=O)OCc1ccccc1 | -6.6% (active) |
| O=C(NCCNc1nccc(Nc2ccc(S(=O)(=O)Nc3ccccn3)cc2)n1)c1cccc([N+](=O)[O-])c1 | 93.5% |
| N#Cc1c(-c2ccccc2)cc(-c2ccc(Nc3nc(Nc4ccc(Cl)cc4)nc(Nc4ccc(Cl)cc4)n3)cc2)nc1N | 66% |
| O=S(=O)(Nc1ccc(Cl)c(C(F)(F)F)c1)c1ccc(-c2cnc(C3CC3)o2)cc1 | -2.82% (active) |
| c1ccc([P+](c2ccccc2)(c2ccccc2)c2ccc3c4ccc([P+](c5ccccc5)(c5ccccc5)c5ccccc5)c5cccc(c6cccc2c63)c54)cc1 | 13.5% |
| CCCCNC(=O)CC1=C(C)/C(=C/c2[nH]c(-c3ccc[nH]3)cc2OC)N=C1C | 65.3% |
| COC(CC(F)F)c1cn(S(=O)(=O)c2ccc(C)cc2)c2ccccc12 (stereo not given) | 18.6% |
